# Inconclusive results are not listed. Activity calls are given as the source filed them. Calls follow the shape of the dose curve; as a rule, active = well fitted curve in the direction sought with a large enough effect; inconclusive = small, poorly fitted or top-dose-only effect, or another doubt; inactive = no such curve, though single readings can be large; an effect the other way counts as inactive or inconclusive.
# Biological target: Endonuclease 4 (Escherichia coli (strain K12)) (UniProt P0A6C1)
# Test: Counterscreen for APE1 Inhibitors: qHTS Validation Assay for Inhibitors of Endonuclease IV (AID 1708); also: % is scaled to controls: 0 for no effect and ±100 for the full control effect
# Conditions: E. coli endonuclease IV, DNA cleavage fluorescence; series mostly up to 57.1 µM; activity change, negative = inhibition: at the top concentration
# How it was run: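 Incision of a double-stranded 50 nM TAMRA/BHQ-2 abasic substrate was followed kinetically (525/598 nm, reads every 60 s) after 15 min enzyme–compound preincubation with 2 nM EndoIV in pH 7.5 Tris buffer with MgCl2, DTT and Tween-20; concentration-response format.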
row,SMILES,"activity change, negative = inhibition"
1,COc1cc(CC(=O)O)ccc1O,-2.01% (inactive)
2,Cn1c(=O)c2[nH]c(C3CCCC3)nc2n(C)c1=O,-0.562% (inactive)
3,O=c1[nH]c(=O)c2nc3ccccc3nc2[nH]1,-8.67% (inactive)
4,NOCC(=O)O,-4.34% (inactive)
5,NC(N)=NC(N)=Nc1ccccc1,-8.67% (inactive)
6,CC1CCN(CC[C@H]2CCCN2S(=O)(=O)c2cccc(O)c2)CC1,-9.4% (inactive)
7,N[C@H](C(=O)O)[C@H](O)C(=O)O,-5.7% (inactive)
8,CN(C)CCC(c1ccc(Br)cc1)c1ccccn1 (stereo not given),-2.49% (inactive)
9,NC(N)=NC(N)=Nc1cccc(Cl)c1,-5.7% (inactive)
10,CCN(CC)CCCCCCCCOC(=O)c1cc(OC)c(OC)c(OC)c1,-4.26% (inactive)
11,COc1ccccc1N1CCN(CCCCNC(=O)c2ccc3ccccc3c2)CC1,-10.2% (inactive)
12,C[C@H](O)C(=O)C1=Nc2c(nc(N)[nH]c2=O)NC1,-0.964% (inactive)
13,c1ccc(CN2CCC3(CCCc4ccccc43)CC2)cc1,1.45% (inactive)
14,O=C(O)c1ccccc1Nc1ccccc1,-4.5% (inactive)
15,NC(N)=[N+]1CCc2ccccc2C1,-0.803% (inactive)
16,O=C(O)C1=CCCN(CCON=C(c2ccccc2)c2ccccc2)C1,23.1% (inactive)
17,COc1ccccc1N1CCN(CCCNc2c(C)c(=O)n(C)c(=O)n2C)CC1,37.2% (inactive)
18,COc1cc(/C=C(\C#N)C(=O)c2ccc(O)c(O)c2)cc(I)c1O,24.3% (inactive)
19,O=C(O)/C(=C/c1c(C(=O)O)[nH]c2cc(Cl)cc(Cl)c12)c1ccccc1,-8.51% (inactive)
20,CN1CCC2(CCN3CCc4c(oc5ccccc45)C3C2)N(C)C1=O (stereo not given),-7.79% (inactive)
21,CC(=O)NCCc1c[nH]c2ccc(O)cc12,-7.31% (inactive)
22,Cc1cc2c(cc1Cl)N(C(=O)Nc1ccnc3ccccc13)CC2,-6.59% (inactive)
23,Cc1cccc(C)c1OCC(N)C(C)C (stereo not given),-1.61% (inactive)
24,O=C(O)c1cccnc1C(=O)O,-10.7% (inactive)
25,Nc1nc2[nH]c(=O)cnc2c(=O)[nH]1,1.85% (inactive)

# Tested on: not listed separately
# Test: qHTS for differential inhibitors of proliferation of Plasmodium falciparum line 7G8 (AID 1815);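 also: parasite growth measured after three days of incubation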; also: potency is read from the fitted curve at half-maximal effect;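 as to activity change, negative = inhibition: plate controls were vehicle wells for no effect and reference inhibitor wells for full effect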
# Conditions: Plasmodium falciparum 7G8 proliferation inhibition; series mostly up to 28.7 µM; activity change, negative = inhibition: at the top concentration
SMILES,"activity change, negative = inhibition",Potency
COc1cc(CC(=O)O)ccc1O,-11.5% (inactive),–
NC(Cc1cccc(-c2ccccc2CP(=O)(O)O)c1)C(=O)O (stereo not given),-7.81% (inactive),–
Cn1c(=O)c2[nH]c(C3CCCC3)nc2n(C)c1=O,-21.1% (inactive),–
NC(N)=NC(N)=Nc1ccccc1,-6.34% (inactive),–
CC(C)NCC(O)COc1ccc(CC(N)=O)cc1 (stereo not given),-4.88% (inactive),–
N[C@H](C(=O)O)[C@H](O)C(=O)O,5.36% (inactive),–
NC1C=CC=C(C(=O)O)C1 (stereo not given),11.4% (inactive),–
NCCC1CCCC(CCN)N1 (stereo not given),-15.5% (inactive),–
CC(=O)O[C@H]1CC2(C)[C@@H](C[C@@H](O)[C@H]3[C@@]4(C)CC[C@@H](O)[C@@H](C)[C@@H]4CC[C@@]32C)C1=C(CCC=C(C)C)C(=O)O (stereo not given in full),–,8.91 µM (active)
CCN(CC)CCCCCCCCOC(=O)c1cc(OC)c(OC)c(OC)c1,–,7.08 µM (active)
COc1ccccc1N1CCN(CCCCNC(=O)c2ccc3ccccc3c2)CC1,–,7.08 µM (active)
C[C@H](O)C(=O)C1=Nc2c(nc(N)[nH]c2=O)NC1,2.6% (inactive),–
c1ccc(CN2CCC3(CCCc4ccccc43)CC2)cc1,–,5.01 µM (active)
O=C(O)c1ccccc1Nc1ccccc1,8.41% (inactive),–
NC(N)=[N+]1CCc2ccccc2C1,5.19% (inactive),–
CC(N)=NCCCC[C@@H](N)C(=O)O,-3.47% (inactive),–
O=C(O)C1=CCCN(CCON=C(c2ccccc2)c2ccccc2)C1,-21.3% (inactive),–
COc1cc(C(O)CO)ccc1O (stereo not given),6.14% (inactive),–
COc1ccccc1N1CCN(CCCNc2c(C)c(=O)n(C)c(=O)n2C)CC1,-21.6% (inactive),–
CN[C@H](CC(=O)O)C(=O)O,-11.2% (inactive),–
CSC(N)=NCCC[C@H](N)C(=O)O,2.6% (inactive),–
CN1CCN(c2nc3cc(C(F)(F)F)ccc3n3cccc23)CC1,–,5.01 µM (active)
CCCC[C@@]1(C2CCCC2)Cc2cc(OCC(=O)O)c(Cl)c(Cl)c2C1=O,–,8.91 µM (active)
NC1(C(=O)O)CCc2cc(C(=O)O)ccc21 (stereo not given),-1.39% (inactive),–
CC(=O)NCCc1c[nH]c2ccc(O)cc12,15.5% (inactive),–
Cc1cc2c(cc1Cl)N(C(=O)Nc1ccnc3ccccc13)CC2,-15.5% (inactive),–
Cc1cccc(C)c1OCC(N)C(C)C (stereo not given),–,11.2 µM (active)
O=C(O)c1cccnc1C(=O)O,-7.69% (inactive),–
Nc1nc2[nH]c(=O)cnc2c(=O)[nH]1,9.4% (inactive),–

# Tested on: not listed separately
# Test: qHTS for differential inhibitors of proliferation of Plasmodium falciparum line GB4 (AID 1816);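 also: parasite growth measured after 72 h incubation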; also: potency is read from the fitted curve at half-maximal effect;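 as to activity change, negative = inhibition: 0% = vehicle DMSO and -100% = reference inhibitor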
# Conditions: Potency: Plasmodium falciparum GB4 proliferation inhibition; series mostly up to 28.7 µM; activity change, negative = inhibition: at the top concentration
SMILES,"activity change, negative = inhibition",Potency
COc1cc(CC(=O)O)ccc1O,-9.59% (inactive),–
NC(Cc1cccc(-c2ccccc2CP(=O)(O)O)c1)C(=O)O (stereo not given),-0.0908% (inactive),–
O=c1[nH]c(=O)c2nc3ccccc3nc2[nH]1,-23.1% (inactive),–
NOCC(=O)O,-23.7% (inactive),–
CC1CCN(CC[C@H]2CCCN2S(=O)(=O)c2cccc(O)c2)CC1,–,12.6 µM (active)
CC(C)NCC(O)COc1ccc(CC(N)=O)cc1 (stereo not given),-11.5% (inactive),–
N[C@H](C(=O)O)[C@H](O)C(=O)O,-4.45% (inactive),–
NC1C=CC=C(C(=O)O)C1 (stereo not given),-14.5% (inactive),–
NCCC1CCCC(CCN)N1 (stereo not given),-8.62% (inactive),–
COc1ccccc1N1CCN(CCCCNC(=O)c2ccc3ccccc3c2)CC1,–,10 µM (active)
C[C@H](O)C(=O)C1=Nc2c(nc(N)[nH]c2=O)NC1,-22.9% (inactive),–
c1ccc(CN2CCC3(CCCc4ccccc43)CC2)cc1,–,5.62 µM (active)
O=C(O)c1ccccc1Nc1ccccc1,-6.98% (inactive),–
NC(N)=[N+]1CCc2ccccc2C1,-19.6% (inactive),–
CC(N)=NCCCC[C@@H](N)C(=O)O,-0.446% (inactive),–
COc1cc(C(O)CO)ccc1O (stereo not given),-4.14% (inactive),–
CN[C@H](CC(=O)O)C(=O)O,-14.3% (inactive),–
CSC(N)=NCCC[C@H](N)C(=O)O,-3.81% (inactive),–
CN1CCN(c2nc3cc(C(F)(F)F)ccc3n3cccc23)CC1,–,8.91 µM (active)
CCCC[C@@]1(C2CCCC2)Cc2cc(OCC(=O)O)c(Cl)c(Cl)c2C1=O,–,12.6 µM (active)
NC1(C(=O)O)CCc2cc(C(=O)O)ccc21 (stereo not given),-9.52% (inactive),–
CN1CCC2(CCN3CCc4c(oc5ccccc45)C3C2)N(C)C1=O (stereo not given),-28.2% (inactive),–
CC(=O)NCCc1c[nH]c2ccc(O)cc12,1.33% (inactive),–
Cc1cc2c(cc1Cl)N(C(=O)Nc1ccnc3ccccc13)CC2,-12.2% (inactive),–
O=C(O)c1cccnc1C(=O)O,0.976% (inactive),–
Nc1nc2[nH]c(=O)cnc2c(=O)[nH]1,-8.95% (inactive),–

# Reference: PubChem BioAssay (NCATS)
